According to PubChem BioAssay:
Results filed as inconclusive are left out. Activity calls are given as the source filed them. No rule for the calls is given here.

How the values were obtained:
[1] = target: L-lactate dehydrogenase (Plasmodium falciparum (isolate CDC / Honduras)) (UniProt Q27743); assay: PfLDH activity inhibition – cell lysate, 3D7 strain, counter-screen for P. falciparum growth inhibition project (AID 2304);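 also: 0% = vehicle and 100% = reference inhibitor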; details: P. falciparum 3D7 crude extract, LDH APAD/NBT absorbance; at 2 µM; stronger effect = higher value
L-lactate dehydrogenase (Plasmodium falciparum (isolate CDC / Honduras)), sequence (Q27743 whole entry, looked up): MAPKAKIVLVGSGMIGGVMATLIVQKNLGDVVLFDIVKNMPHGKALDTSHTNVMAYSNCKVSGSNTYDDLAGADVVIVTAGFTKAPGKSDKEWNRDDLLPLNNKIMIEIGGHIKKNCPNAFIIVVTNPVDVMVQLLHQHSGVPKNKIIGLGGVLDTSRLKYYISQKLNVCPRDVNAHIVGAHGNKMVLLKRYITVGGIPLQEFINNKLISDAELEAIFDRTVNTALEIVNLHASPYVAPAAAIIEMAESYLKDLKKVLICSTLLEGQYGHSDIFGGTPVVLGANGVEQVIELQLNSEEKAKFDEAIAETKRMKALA

[2] = inhibition of 3D7 malaria parasite growth – strain 3D7 (AID 2306);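 also: 0% = DMSO wells and 100% = chloroquine plus artemisinin control wells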; details: P. falciparum 3D7 erythrocytic growth, LDH absorbance, 72 h; at 2 µM; stronger effect = higher value
[3] = rescue of PC12 cells from polyQ htt toxicity – LDH release (AID 1610); details: PC12 mutant huntingtin toxicity, final LDH at 4 uM, stronger effect = lower value

Row | SMILES | inhibition [1] | growth inhibition [2] | normalised LDH release [3]
1 | COc1cc(Cc2cnc(N)nc2N)cc(OC)c1OC | 3% (inactive) | 88% (active) | 
2 | CC(C)(C)c1ccc(C(O)CCCN2CCC(C(O)(c3ccccc3)c3ccccc3)CC2)cc1 (stereo not drawn) |  |  | 1
